In PubChem BioAssay AID743363 (Broad Institute, 2014):
Calls of active or inactive are those of the source. No rule for the calls is given here.

Test: BioD-coupled fluorescence displacement counter-assay – biochemical, dry powder samples, counter-screen, dose response (AID 743363)
Details: FL-DTB/streptavidin fluorescence displacement counter-screen; series mostly up to 10 µM

SMILES | outcome
CC(=O)c1ccc(N2CCN(C(=O)c3cc(Cl)c4c(c3)OCO4)CC2)cc1 | inactive
COc1ccccc1NC(=O)N1CC[C@@H]2[C@@H](CO)N(C)c3ccc(-c4ccc(F)cc4)cc3[C@@H]21 | inactive
CN1c2ccc(-c3cccc(F)c3)cc2[C@H]2[C@H](CCN2C(=O)CCCCCCN)[C@H]1CO | inactive
CN1c2ccc(-c3ccc(F)cc3)cc2[C@H]2[C@H](CCN2C(=O)Cc2ccccn2)[C@H]1CO | inactive
CC(=O)c1ccc(N2CCN(C(=O)c3ccc4c(c3)OC(C)(C)O4)CC2)cc1 | inactive
CN1c2ccc(-c3cccc(F)c3)cc2[C@H]2[C@H](CCN2C(=O)Cc2ccccc2)[C@H]1CO | inactive
COc1cc(C(=O)N2CCN(c3ccc(C(C)=O)cc3)CC2)cc2c1OCO2 | inactive
CC(=O)c1ccc(N2CCN(C(=O)c3ccc(Cl)c(Cl)c3)CC2)cc1 | inactive
CN1c2ccc(-c3cccc(F)c3)cc2[C@H]2[C@H](CCN2C(=O)Nc2ccccc2F)[C@H]1CO | inactive
CC(=O)c1ccc(N2CCCN(C(=O)c3ccc4c(c3)OCO4)CC2)cc1 | inactive
CCC(=O)N1CC[C@@H]2[C@@H](CO)N(C)c3ccc(-c4ccc(F)cc4)cc3[C@@H]21 | inactive
CNC(=O)c1ccc(N2CCN(C(=O)c3ccc4c(c3)OCO4)CC2)cc1 | inactive
COC(=O)CCCCCCC(=O)N1CC[C@@H]2[C@@H](CO)N(C)c3ccc(-c4cccc(F)c4)cc3[C@@H]21 | inactive
CC(=O)c1ccc(N2CCN(C(=O)c3ccc4snnc4c3)CC2)cc1 | inactive
CC(=O)c1ccc(N2CCN(C(=O)c3ccccc3Cl)CC2)cc1 | inactive
CC(=O)c1ccc(N2CCN(S(=O)(=O)c3ccc4c(c3)OCO4)CC2)cc1 | inactive
O=C(c1ccc2c(c1)OCO2)N1CCN(c2ccc(C(F)(F)F)cc2)CC1 | inactive
CC(=O)c1ccc(N2CCN(C(=O)c3cc4c(cc3Cl)OCO4)CC2)cc1 | inactive
CN1c2ccc(-c3ccc(F)cc3)cc2[C@H]2[C@H](CCN2C(=O)Cc2cccnc2)[C@H]1CO | inactive
CC(=O)c1ccc(NCCNC(=O)c2ccc3c(c2)OCO3)cc1 | inactive
COc1ccc(NC(=O)N2CC[C@@H]3[C@@H](CO)N(C)c4ccc(-c5cccc(F)c5)cc4[C@@H]32)cc1 | inactive
O=C(c1ccc2c(c1)OCO2)N1CCN(c2ccc(S(=O)(=O)C(F)(F)F)cc2)CC1 | inactive
CN(C)S(=O)(=O)c1ccc(N2CCN(C(=O)c3ccc4c(c3)OCO4)CC2)cc1 | inactive
CN1c2ccc(-c3cccc(F)c3)cc2[C@H]2[C@H](CCN2C(=O)CCCCCCC(=O)O)[C@H]1CO | inactive
CC(=O)c1ccc(N2CCN(C(=O)Nc3ccc4c(c3)OCO4)CC2)cc1 | inactive
CN1c2ccc(-c3ccc(F)cc3)cc2[C@H]2[C@H](CCN2C(=O)Nc2cc(F)ccc2F)[C@H]1CO | inactive
CC(=O)c1ccc(N2CCN(C(=O)c3ccc4c(c3)OCO4)[C@H](C)C2)cc1 | inactive
CC(=O)c1ccc(N2CCN(C(=O)c3cc4c(cc3C)OCO4)CC2)cc1 | inactive
CN(C)C(=O)c1ccc(N2CCN(C(=O)c3ccc4c(c3)OCO4)CC2)cc1 | inactive
CN1c2ccc(-c3cccc(F)c3)cc2[C@@H]2[C@@H](CCN2C(=O)c2ccc3c(c2)OCO3)[C@@H]1CO | inactive
